AC50 data for 1 compound are collected here from PubChem BioAssay AID2284104 (EPA ToxCast).

The source made the active and inactive calls. How the source made its calls: active means hit-call score of the fitted dose curve at least 0.9, where 1 is the maximum; inactive means score below 0.9.

Sequence of human PRAK CAMK Kinase, MAPKAPK5 (gene 8550) (Q8IW41 whole entry, looked up): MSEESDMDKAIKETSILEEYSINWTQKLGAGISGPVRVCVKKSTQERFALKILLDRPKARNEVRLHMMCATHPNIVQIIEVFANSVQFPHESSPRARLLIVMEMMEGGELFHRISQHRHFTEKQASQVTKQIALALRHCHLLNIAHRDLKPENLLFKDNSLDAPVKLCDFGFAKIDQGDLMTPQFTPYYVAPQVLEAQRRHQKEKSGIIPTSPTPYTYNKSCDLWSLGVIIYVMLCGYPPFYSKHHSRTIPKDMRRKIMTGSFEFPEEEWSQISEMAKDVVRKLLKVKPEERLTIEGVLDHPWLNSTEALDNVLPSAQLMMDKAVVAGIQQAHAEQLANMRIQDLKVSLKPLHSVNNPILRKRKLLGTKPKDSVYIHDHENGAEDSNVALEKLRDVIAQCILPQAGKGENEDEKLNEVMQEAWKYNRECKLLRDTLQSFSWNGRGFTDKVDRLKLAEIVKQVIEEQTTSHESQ

This assay concerns the target human PRAK CAMK Kinase, MAPKAPK5 (gene 8550) (UniProt Q8IW41). Description: ERF_TW_ENZ_hMAPKAPK5: Eurofins (ERF) Enzymatic Radiometric [10 uM ATP] LeadHunter Assay for human PRAK CAMK Kinase. Here is the method: ERF_TW_ENZ_hMAPKAPK5 is a biochemical, single-readout assay that uses extracted gene-proteins in a cell-free assay. Measurements were taken 0.5 hour after chemical dosing in a 96-well plate. See PRAK Human CAMK Kinase Enzymatic Radiometric Assay [10 uM ATP], Panlabs.ERF_TW_ENZ_hMAPKAPK5 is an assay component calculated from the ERF_TW_ENZ_hMAPKAPK5 assay. It is designed to measure enzyme activity using a type of enzyme reporter as detected by scintillation counting with radiometry technology.Data from the assay component ERF_TW_ENZ_hMAPKAPK5 was analyzed at the assay endpoint, ERF_TW_ENZ_hMAPKAPK5, in the positive analysis fitting direction relative to DMSO as the negative control and baseline of activity. Using a type of enzyme reporter, loss-of-signal activity can be used to understand changes in enzymatic activity as they relate to gene MAPKAPK5. To generalize the intended target to other relatable targets, this assay endpoint is annotated to the kinase intended target family, where the subfamily is serine/threonine kinase.
Human recombinant protein kinase PRAK expressed in insect Sf21 cells is used. Test compound is preincubated with 0.44 U/ml enzyme in modified MOPS buffer pH 7.2 for 15 minutes at 37C. […] An aliquot is removed and counted to determine the amount of [32P]PRAK substrate. […]
As usually defined, the AC50 is the concentration at which the activity in the assay is half-maximal. `O=C(/C=C/c1ccc(O)cc1)CC(=O)/C=C/c1ccc(O)cc1`: the AC50 is 1020 nM (active).
